According to PubChem BioAssay (NCI):
The panel holds about 83,000 compounds, 20% with a hit somewhere; the sample as a whole holds those more often.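 Method: cells in 96-well plates; compound added at one concentration; 48 h incubation; percent growth measured; values under 10 scored active.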 Unmarked numbers belong to inactive results. The source made the active and inactive calls.

These molecules were tested on A549/ATCC NSCLC (assay: NCI-60 one-dose screen, 48 h (100 = growth as untreated, 0 = no growth, -100 = all killed)). Conditions: 10 µM unless noted.
Protocol: Growth inhibition of the A549/ATCC human Non-Small Cell Lung tumor cell line is measured as a screen for anti-cancer activity. Cells are grown in 96 well plates and exposed to the test compound for 48 hours. Compounds are tested at a single concentration, which is 10^-5 M for most compounds. The reported endpoint is percent growth (GI% or GIPRCNT), where numbers from 0 - 100% represent growth inhibition, and numbers from -100% - 0 represent cell death. For example, a value of 40 represents 60% growth inhibition. A value of 0 means no net growth occurred over the course of the experiment. A value of -40 indicates 40% of cells at the beginning of the experiment died by the end of the experiment. A value of -100 means all cells are dead at the end of the experiment.
NCI-60 Human Tumor Cell Lines Screen was performed using the standard one-dose NCI protocol, which is described in more detail at https://dtp.cancer.gov/discovery_development/nci-60/default.htm.
Compounds with GIPRCNT values below 10 were considered active. Activity score was based on GIPRCNT using the following formula: […]
Score is 0 for GIPRCNT values of 100 or above, 50 for GIPRCNT values of 0, and 100 for GIPRCNT values of -100.

Which growth does the source give for `CCCCNc1nc(NC(C)(C)C)nc(NC(C)(C)C)n1` here?
Its growth is 56.3%.

With `O=C1c2ccc3c4c(ccc(c24)C(=O)N1CCCCO)C(=O)N(CCCCO)C3=O` as the molecule, how does the growth read?
Its growth is 45.6%.

How did the growth turn out when `COc1cc(C2C3=C(COC3=O)N(CCO)c3cc4c(cc32)OCCO4)cc(OC)c1O` (stereo not given) was run?
Its growth is 52.8%.

Which growth does the source give for `CCCC(c1nnnn1C1CCCCC1)N1CCN(C(=O)c2ccco2)CC1` (stereo not given) here?
The growth was 55.2%.

For `O=c1oc2ccc(Cl)cc2c(=O)n1-c1ccc(F)cc1F`, which growth is on record?
The growth was 4.94% (active).

For `Cc1ccc(N=NC2C(=O)N(c3ccc(Cl)cc3)N(c3ccc(Cl)cc3)C2=O)cc1`, which growth is on record?
Its growth is 99%.

`Cc1sc2ncn(CC(=O)Nc3ccc(S(N)(=O)=O)cc3)c(=O)c2c1C` was tested. Which growth did it give?
Its growth is 98%.

With `COc1c2ccoc2c(/C=C/C=O)c2oc(-c3ccccc3)cc(=O)c12` as the molecule, how does the growth read?
Its growth is 91.3%.

For `CCCC(=O)CC(C)=O.CCCC(=O)CC(C)=O.[Cu]`, which growth is on record?
Its growth is 79.4%.

How did the growth turn out when `O=C1N=c2ccccc2=C1c1sc(=Nc2ccccc2)n(Nc2ccccc2)c1O` was run?
The growth was 108%.

With `CN1CCN(Cc2ccc(NC(=O)c3[nH]ncc3Nc3cc(OC4CCCC4)ncn3)cc2)CC1` as the molecule, how does the growth read?
Its growth is 8.79% (active).

For `COc1ccc(/C=C/C(=O)c2c(C)nc3ccccc3c2/C=C/c2ccccc2)cc1O`, which growth is on record?
The growth was 39.5%.

Which growth does the source give for `COc1ccc(Cn2c(Br)c3c(c2-c2cc(OC)c(OC)c(OC)c2)CCc2sc(NC(=O)c4ccc(OC)cc4)nc2-3)cc1` here?
The growth was 94.2%.

`Cc1cc2c(c(C)c1Cl)C(=O)/C(=C/c1ccco1)O2` was tested. Which growth did it give?
Its growth is 103%.

Which growth does the source give for `COc1cc(/C=C2\CCC/C(=C\c3cc(CN4CCCCC4)c(O)c(OC)c3)C2=O)cc(CN2CCCCC2)c1O` here?
Its growth is 89.7%.

`CC(=O)Nc1nc2c(s1)CCc1c-2cn(S(=O)(=O)c2ccccc2)c1-c1ccccc1` was tested. Which growth did it give?
The growth was 53.4%.

With `Cc1[nH]c2ccccc2c(=O)c1CC=C(Cl)Cl` as the molecule, how does the growth read?
The growth was 16.9%.

For `CCCCCCCCCCOC(=O)c1ccccc1C(=O)OCCCC`, which growth is on record?
The growth was 111%.

Which growth does the source give for `COc1ccc2oc(=O)cc(Cn3cc(Cn4cnc5c4c(=O)n(C)c(=O)n5C)nn3)c2c1` here?
Its growth is 103%.

How did the growth turn out when `COc1cccc(-c2nn(C)c3sc(C(=O)NCCN4CCN(c5ccccc5F)CC4)cc23)c1` was run?
Its growth is 74.7%.

For `CCOC(=O)c1cnc2c(C)cccc2c1Nc1ccc(C(C)=O)cc1`, which growth is on record?
Its growth is -60.9% (active).

How did the growth turn out when `CCCCCCc1cc2cc(-c3nc4ccccc4[nH]3)c(=Nc3ccccc3C)oc2cc1O` was run?
Its growth is 49.9%.

For `COc1cc([C@@H]2NC(=O)NC(C)=C2C(=O)Nc2nc(-c3ccc(Cl)cc3)cs2)ccc1O`, which growth is on record?
Its growth is 97.1%.

Which growth does the source give for `CCn1c(-c2nonc2Nc2ccc(OC)cc2)nc2ccccc21` here?
The growth was 93.5%.

With `O=S(=O)(c1ccccc1)n1cc2c(c1-c1ccccc1)CCc1sc(Nc3ccccc3)nc1-2` as the molecule, how does the growth read?
Its growth is 75.2%.

How did the growth turn out when `COc1cc2c(cc1OC)C(=O)C(CC1CCN(C(=O)Nc3ccc(C)cc3)CC1)C2` (stereo not given) was run?
The growth was 108%.

`Cc1ccc2c(n1)C(=O)C(Oc1ccc(Br)cc1)=CC2=O` was tested. Which growth did it give?
The growth was 100%.

With `Cn1c(C(=O)c2cccc3ccccc23)nc2ccccc21` as the molecule, how does the growth read?
Its growth is 3.42% (active).

How did the growth turn out when `COc1cc2nc(NC3CCCC3)nc(NC3CCN(C(C)C)CC3)c2cc1OC` was run?
Its growth is 75.7%.

`CCOC(=O)c1cc2c(n1Cc1cc(OC)c(OC)c(OC)c1)-c1oncc1CCC2` was tested. Which growth did it give?
The growth was 26.7%.

Which growth does the source give for `O=[N+]([O-])c1cc2c(ccc3occc32)o1` here?
Its growth is 26.1%.

How did the growth turn out when `O=C(Nc1ccc(I)cc1F)c1cc(Br)ccc1O` was run?
The growth was 7.17% (active).

With `O=C1CCC(N2C(=O)c3cccc(NCCCCCCOc4ccc(Nc5nccc(Nc6ccccc6)n5)cc4)c3C2=O)C(=O)N1` (stereo not given) as the molecule, how does the growth read?
The growth was 81.6%.

`O=C(Nc1ccc(N2CCNCC2)cc1)c1[nH]ncc1Nc1ncnc2sc3c(c12)CCC3` was tested. Which growth did it give?
Its growth is -71.4% (active).

How did the growth turn out when `Cc1ccc(Cc2cnc(NC(=O)CN3C(=O)/C(=C\c4ccccc4)SC3=S)s2)cc1` was run?
The growth was 103%.

Which growth does the source give for `O=C(c1nc2ccccc2[nH]1)C1C(c2cccc([N+](=O)[O-])c2)C2CC3CCCCC3N2[C@@]12C(=O)Nc1cc(Cl)ccc12` (stereo not given in full) here?
Its growth is 17.8%.

`COc1ccc(OC)c(NC(=O)/C(C#N)=C/c2ccco2)c1` was tested. Which growth did it give?
Its growth is 93.8%.

How did the growth turn out when `O=c1oc2ccc(Cl)cc2c(=O)n1-c1ccc(I)cc1F` was run?
Its growth is 7.89% (active).

Which growth does the source give for `O=C1C(=O)c2c(ccc3ccccc23)-c2ccccc21` here?
Its growth is 24.1%.

For `NCCCNc1nc2ccccc2c2c(=O)c3cc(F)ccc3sc12`, which growth is on record?
Its growth is -29.3% (active).
